The source of these data is PMC7862700, “An all-to-all approach to the identification of sequence-specific readers for epigenetic DNA modifications on cytosine”.

Holding throughout (assay): DAPPL (digital affinity profiling via proximity ligation, sequencing); 10 mM Tris-HCl pH 7.5, 50 mM NaCl, 1 mM DTT, 4% glycerol, room temperature, 30 min; GST-TFs on glutathione beads, 16-mer random dsDNA library, 0.1% formaldehyde crosslink after washing; high values mean tight binding
One assay concerns the target T1, FEV (Homo sapiens, UniProt Q99581 1-238).
T1 sequence: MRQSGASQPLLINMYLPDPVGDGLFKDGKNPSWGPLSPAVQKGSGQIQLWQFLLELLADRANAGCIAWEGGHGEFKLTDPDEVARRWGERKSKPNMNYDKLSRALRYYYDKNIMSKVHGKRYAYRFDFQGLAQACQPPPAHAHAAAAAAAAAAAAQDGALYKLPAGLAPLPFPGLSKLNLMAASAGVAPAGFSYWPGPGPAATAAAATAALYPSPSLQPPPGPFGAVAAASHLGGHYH
The note with it: protein: recombinant; tags: N-terminal GST; dsDNA, one strand shown. In outline: (§1)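 Human transcription factors were made in yeast as GST fusions, captured on glutathione beads and barcoded with DNA. With a tag-only sample included, the pool was incubated with 200 nmole of a random double-stranded 16-mer DNA library in Tris/NaCl/DTT/glycerol buffer at room temperature for 30 min, then crosslinked with 0.1% formaldehyde after washing, ligated by proximity, amplified and sequenced. For binding signal, each hexamer's read frequency for a factor is divided by its frequency for the tag-only sample.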

The next assay has as its target ETV5 (Homo sapiens, UniProt P41161 1-510). The note with it: protein: recombinant; tags: N-terminal GST; dsDNA, one strand shown. In outline: as §1
Another assay deals with HSF1 (Homo sapiens, UniProt Q00613 1-529). The note with it: protein: recombinant; tags: N-terminal GST; chain copies: 3; dsDNA, one strand shown. In outline:
as §1

For another assay, the target named is T2, SPIC (Homo sapiens, UniProt Q8N5J4 1-248).
T2 sequence: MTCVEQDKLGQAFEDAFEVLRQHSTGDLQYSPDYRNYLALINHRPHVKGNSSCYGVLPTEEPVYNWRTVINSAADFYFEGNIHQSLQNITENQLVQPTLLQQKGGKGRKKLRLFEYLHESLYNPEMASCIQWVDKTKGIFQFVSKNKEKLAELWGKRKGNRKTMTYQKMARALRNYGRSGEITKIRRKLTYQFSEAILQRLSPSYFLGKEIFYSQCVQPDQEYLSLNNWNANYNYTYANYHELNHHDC
The note with it: protein: recombinant; tags: N-terminal GST; dsDNA, one strand shown. In outline:
as §1

The target in another assay is ELF4 (Homo sapiens, UniProt Q99607 1-663). The note with it: protein: recombinant; tags: N-terminal GST; dsDNA, one strand shown. In outline: as §1
Another assay has as its target T3, ELK4 (Homo sapiens, UniProt P28324-2 1-405).
T3 sequence: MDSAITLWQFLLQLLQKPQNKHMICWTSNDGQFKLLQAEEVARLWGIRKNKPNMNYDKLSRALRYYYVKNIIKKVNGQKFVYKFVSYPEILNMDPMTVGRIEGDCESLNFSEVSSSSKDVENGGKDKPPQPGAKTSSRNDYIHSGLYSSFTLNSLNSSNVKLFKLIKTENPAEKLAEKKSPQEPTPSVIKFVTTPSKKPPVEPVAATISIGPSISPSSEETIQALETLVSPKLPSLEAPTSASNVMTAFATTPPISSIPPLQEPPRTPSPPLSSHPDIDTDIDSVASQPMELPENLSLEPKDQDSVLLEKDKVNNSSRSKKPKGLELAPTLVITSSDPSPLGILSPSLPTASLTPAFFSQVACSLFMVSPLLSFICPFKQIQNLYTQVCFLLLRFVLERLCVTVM
The note with it: protein: recombinant; tags: N-terminal GST; dsDNA, one strand shown. The method, boiled down: as §1

Another assay concerns the target T4, ETV2 (Homo sapiens, UniProt O00321 1-342).
T4 sequence: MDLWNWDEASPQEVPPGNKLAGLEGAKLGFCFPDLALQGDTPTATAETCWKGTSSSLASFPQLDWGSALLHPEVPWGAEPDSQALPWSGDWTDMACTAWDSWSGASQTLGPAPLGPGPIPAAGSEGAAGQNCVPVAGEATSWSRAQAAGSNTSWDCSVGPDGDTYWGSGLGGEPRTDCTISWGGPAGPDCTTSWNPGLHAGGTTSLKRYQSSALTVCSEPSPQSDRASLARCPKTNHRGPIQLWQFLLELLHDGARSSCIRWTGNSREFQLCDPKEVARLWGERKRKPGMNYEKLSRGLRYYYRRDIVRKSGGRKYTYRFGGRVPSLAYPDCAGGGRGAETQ
The note with it: protein: recombinant; tags: N-terminal GST; dsDNA, one strand shown. The method, boiled down: as §1

A further assay has as its target T5, ELF3 (Homo sapiens, UniProt P78545 1-371).
T5 sequence: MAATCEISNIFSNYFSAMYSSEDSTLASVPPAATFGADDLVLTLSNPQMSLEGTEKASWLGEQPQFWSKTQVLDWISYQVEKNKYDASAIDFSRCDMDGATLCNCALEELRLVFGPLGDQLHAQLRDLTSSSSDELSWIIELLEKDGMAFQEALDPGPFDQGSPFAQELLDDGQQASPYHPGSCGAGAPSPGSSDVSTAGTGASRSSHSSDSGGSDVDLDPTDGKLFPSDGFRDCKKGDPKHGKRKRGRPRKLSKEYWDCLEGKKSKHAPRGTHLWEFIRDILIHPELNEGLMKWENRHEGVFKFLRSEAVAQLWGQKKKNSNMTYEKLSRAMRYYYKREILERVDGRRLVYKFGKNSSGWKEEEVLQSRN
The note with it: protein: recombinant; tags: N-terminal GST; dsDNA, one strand shown. The method, boiled down: as §1

The target in a further assay is CRX (Homo sapiens, UniProt O43186 1-299). The note with it: protein: recombinant; tags: N-terminal GST; dsDNA, one strand shown. The method, boiled down: as §1
The target of a further assay is ETV1 (Homo sapiens, UniProt P50549 1-477). The note with it: protein: recombinant; tags: N-terminal GST; dsDNA, one strand shown. The method, boiled down: as §1
The target in another assay is T6, ERF (Homo sapiens, UniProt P50548 1-548).
T6 sequence: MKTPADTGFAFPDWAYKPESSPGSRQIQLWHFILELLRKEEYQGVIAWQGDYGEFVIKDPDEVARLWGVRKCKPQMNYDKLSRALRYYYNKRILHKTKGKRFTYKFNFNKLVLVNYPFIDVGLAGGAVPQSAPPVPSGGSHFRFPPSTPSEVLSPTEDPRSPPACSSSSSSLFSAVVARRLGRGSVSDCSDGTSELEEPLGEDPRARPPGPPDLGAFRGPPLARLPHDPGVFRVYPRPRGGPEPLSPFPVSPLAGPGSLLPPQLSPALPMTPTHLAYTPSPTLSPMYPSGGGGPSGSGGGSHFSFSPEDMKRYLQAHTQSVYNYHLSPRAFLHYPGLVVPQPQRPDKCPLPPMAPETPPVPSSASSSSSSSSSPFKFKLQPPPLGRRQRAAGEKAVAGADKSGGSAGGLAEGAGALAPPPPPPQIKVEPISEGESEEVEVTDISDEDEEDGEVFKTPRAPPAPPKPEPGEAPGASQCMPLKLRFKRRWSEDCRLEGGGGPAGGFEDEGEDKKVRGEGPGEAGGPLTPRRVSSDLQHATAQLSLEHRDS
The note with it: protein: recombinant; tags: N-terminal GST; dsDNA, one strand shown. The method, boiled down:
as §1

The target of the next assay is T7, ETV3L (Homo sapiens, UniProt Q6ZN32 1-361).
T7 sequence: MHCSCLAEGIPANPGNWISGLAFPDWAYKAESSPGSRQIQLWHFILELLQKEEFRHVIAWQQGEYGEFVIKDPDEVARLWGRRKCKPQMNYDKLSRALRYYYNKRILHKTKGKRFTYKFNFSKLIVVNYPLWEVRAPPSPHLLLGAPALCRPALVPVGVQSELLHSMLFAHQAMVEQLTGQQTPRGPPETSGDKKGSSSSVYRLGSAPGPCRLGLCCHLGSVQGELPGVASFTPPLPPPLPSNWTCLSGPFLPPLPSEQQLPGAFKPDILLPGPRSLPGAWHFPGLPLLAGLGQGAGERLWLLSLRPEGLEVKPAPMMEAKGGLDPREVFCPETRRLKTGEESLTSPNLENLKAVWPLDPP
The note with it: protein: recombinant; tags: N-terminal GST; dsDNA, one strand shown. In outline:
as §1

The next assay has as its target T8, ETS2 (Homo sapiens, UniProt P15036 1-469).
T8 sequence: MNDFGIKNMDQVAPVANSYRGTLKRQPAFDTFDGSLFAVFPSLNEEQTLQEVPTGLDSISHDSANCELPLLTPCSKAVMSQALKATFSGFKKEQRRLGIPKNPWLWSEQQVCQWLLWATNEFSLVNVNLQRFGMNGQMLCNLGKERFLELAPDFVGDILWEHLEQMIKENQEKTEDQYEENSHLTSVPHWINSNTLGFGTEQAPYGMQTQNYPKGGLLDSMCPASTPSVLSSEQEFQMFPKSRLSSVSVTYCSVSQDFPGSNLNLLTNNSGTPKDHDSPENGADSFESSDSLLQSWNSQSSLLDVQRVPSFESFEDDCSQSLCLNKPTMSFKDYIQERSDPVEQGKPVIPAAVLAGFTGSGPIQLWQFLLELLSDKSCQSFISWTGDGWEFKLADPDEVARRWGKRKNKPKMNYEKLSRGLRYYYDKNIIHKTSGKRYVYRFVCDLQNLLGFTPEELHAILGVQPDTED
The note with it: protein: recombinant; tags: N-terminal GST; dsDNA, one strand shown. The method, boiled down: as §1

In the next assay the target is T9, SPDEF (Homo sapiens, UniProt O95238 1-335).
T9 sequence: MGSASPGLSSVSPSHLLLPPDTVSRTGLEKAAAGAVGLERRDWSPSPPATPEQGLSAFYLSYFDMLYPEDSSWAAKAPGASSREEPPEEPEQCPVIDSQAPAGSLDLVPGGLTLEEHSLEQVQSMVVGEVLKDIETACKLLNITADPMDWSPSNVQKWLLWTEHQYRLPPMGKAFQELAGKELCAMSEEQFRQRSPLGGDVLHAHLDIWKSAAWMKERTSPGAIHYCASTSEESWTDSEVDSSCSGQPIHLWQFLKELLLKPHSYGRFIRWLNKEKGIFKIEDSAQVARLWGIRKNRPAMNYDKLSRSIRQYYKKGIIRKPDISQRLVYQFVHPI
The note with it: protein: recombinant; tags: N-terminal GST; dsDNA, one strand shown. In outline: as §1

The next assay addresses T10, ETV7 (Homo sapiens, UniProt Q9Y603 1-341).
T10 sequence: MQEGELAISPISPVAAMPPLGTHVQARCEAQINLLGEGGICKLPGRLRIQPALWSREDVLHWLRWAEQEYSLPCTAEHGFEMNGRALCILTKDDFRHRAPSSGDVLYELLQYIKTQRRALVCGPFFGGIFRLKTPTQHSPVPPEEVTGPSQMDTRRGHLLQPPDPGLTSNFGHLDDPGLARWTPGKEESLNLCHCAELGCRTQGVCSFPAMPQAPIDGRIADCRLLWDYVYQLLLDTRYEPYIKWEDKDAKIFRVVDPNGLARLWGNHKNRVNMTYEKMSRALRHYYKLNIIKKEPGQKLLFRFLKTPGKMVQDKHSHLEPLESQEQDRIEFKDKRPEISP
The note with it: protein: recombinant; tags: N-terminal GST; dsDNA, one strand shown. In outline:
as §1

In a further assay the target is T11, ELF5 (Homo sapiens, UniProt Q9UKW6-2 1-255).
T11 sequence: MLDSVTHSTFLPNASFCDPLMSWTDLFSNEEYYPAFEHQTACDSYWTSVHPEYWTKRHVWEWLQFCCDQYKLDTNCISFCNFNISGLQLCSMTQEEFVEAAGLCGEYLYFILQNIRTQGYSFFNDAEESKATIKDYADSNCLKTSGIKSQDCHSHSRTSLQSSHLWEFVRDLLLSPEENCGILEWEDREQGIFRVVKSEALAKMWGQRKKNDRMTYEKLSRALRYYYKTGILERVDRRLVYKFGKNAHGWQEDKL
The note with it: protein: recombinant; tags: N-terminal GST; dsDNA, one strand shown. In outline:
as §1

A further assay concerns the target T12, ETV3 (Homo sapiens, UniProt P41162-2 1-143).
T12 sequence: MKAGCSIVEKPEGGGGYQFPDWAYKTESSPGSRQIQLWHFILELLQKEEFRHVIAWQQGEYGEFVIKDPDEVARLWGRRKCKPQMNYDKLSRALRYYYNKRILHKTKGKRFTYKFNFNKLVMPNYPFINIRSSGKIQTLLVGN
The note with it: protein: recombinant; tags: N-terminal GST; dsDNA, one strand shown. The method, boiled down: as §1

The next assay concerns the target ETV6 (Homo sapiens, UniProt P41212 1-452). The note with it: protein: recombinant; tags: N-terminal GST; dsDNA, one strand shown. The method, boiled down:
as §1

Chain of ETV5 (P41161 whole entry): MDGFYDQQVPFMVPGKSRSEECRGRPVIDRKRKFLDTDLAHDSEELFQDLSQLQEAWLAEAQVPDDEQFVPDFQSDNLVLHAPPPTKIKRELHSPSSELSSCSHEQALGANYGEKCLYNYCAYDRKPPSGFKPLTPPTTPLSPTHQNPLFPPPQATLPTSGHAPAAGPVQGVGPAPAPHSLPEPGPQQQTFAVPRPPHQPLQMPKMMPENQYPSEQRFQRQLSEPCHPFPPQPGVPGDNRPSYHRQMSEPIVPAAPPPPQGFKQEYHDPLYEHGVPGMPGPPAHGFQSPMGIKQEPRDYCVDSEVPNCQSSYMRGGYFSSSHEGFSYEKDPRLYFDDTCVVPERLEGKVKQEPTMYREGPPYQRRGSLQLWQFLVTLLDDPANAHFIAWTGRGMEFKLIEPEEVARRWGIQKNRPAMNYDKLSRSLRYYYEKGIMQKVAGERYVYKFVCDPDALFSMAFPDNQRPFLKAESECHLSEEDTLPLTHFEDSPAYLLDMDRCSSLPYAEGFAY
Chain of HSF1 (Q00613 whole entry): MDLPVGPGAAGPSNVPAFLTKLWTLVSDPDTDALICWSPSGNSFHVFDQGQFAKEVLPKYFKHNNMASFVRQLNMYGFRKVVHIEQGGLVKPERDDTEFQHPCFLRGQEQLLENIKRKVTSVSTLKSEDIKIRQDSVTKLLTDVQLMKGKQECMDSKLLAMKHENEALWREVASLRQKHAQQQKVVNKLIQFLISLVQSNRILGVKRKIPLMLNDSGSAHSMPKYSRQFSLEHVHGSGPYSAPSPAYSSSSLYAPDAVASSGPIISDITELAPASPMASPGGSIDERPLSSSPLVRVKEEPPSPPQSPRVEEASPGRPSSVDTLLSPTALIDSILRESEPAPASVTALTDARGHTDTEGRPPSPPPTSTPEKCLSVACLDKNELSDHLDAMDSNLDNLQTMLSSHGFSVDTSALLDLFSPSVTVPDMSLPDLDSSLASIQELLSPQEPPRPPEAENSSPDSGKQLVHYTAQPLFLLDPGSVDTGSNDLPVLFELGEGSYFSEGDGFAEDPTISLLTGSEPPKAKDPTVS
Chain of ELF4 (Q99607 whole entry): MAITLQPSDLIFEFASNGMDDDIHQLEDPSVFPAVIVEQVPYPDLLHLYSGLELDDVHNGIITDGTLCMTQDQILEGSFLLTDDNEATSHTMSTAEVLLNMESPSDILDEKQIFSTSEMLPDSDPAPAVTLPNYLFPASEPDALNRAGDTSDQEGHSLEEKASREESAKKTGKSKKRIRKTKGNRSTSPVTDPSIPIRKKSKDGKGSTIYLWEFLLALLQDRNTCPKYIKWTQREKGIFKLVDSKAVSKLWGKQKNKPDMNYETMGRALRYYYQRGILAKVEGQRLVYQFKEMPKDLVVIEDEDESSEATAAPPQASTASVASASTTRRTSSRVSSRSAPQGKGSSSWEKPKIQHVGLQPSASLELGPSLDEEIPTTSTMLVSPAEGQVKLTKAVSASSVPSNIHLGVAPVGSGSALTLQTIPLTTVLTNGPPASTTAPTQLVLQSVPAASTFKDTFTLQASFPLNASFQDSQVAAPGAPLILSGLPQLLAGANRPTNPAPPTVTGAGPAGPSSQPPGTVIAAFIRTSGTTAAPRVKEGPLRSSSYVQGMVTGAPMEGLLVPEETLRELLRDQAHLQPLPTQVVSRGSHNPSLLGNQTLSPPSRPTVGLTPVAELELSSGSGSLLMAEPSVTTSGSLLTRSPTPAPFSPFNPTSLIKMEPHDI
Chain of CRX (O43186 whole entry): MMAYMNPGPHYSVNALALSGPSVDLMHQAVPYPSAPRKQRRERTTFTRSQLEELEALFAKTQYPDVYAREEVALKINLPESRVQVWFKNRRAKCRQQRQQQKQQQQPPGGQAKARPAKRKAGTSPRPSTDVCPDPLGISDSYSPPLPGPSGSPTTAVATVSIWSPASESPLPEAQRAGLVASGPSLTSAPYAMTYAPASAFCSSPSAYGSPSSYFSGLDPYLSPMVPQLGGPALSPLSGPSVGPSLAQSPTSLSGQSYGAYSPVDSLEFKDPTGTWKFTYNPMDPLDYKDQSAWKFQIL
Chain of ETV6 (P41212 whole entry): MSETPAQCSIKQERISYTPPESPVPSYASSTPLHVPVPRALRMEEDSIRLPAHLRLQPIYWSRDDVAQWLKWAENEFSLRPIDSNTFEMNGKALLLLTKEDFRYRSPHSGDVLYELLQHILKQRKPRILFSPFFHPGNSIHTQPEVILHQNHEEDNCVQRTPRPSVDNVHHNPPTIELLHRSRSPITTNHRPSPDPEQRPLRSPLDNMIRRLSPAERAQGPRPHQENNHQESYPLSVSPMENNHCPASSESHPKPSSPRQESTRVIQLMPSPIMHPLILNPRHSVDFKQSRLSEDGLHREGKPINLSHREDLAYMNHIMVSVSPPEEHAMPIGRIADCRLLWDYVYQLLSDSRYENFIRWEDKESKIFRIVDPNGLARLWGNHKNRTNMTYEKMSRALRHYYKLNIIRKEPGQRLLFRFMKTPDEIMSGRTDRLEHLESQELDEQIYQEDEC
Chain of ETV1 (P50549 whole entry): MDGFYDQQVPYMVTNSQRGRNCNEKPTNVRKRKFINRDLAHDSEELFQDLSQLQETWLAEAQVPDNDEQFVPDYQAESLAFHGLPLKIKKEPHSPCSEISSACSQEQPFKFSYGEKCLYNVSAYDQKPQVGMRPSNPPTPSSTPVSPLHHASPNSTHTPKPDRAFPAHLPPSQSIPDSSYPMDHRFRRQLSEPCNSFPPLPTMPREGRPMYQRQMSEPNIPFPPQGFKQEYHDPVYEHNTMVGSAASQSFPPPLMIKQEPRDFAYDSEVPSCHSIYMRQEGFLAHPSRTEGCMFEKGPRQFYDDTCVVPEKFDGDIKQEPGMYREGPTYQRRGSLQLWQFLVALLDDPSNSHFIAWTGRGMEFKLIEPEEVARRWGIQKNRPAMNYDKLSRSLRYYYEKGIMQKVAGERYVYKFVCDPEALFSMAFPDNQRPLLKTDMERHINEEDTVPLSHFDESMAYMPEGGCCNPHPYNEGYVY

As to AAACAC, the binding signal was 1.31 fold enrichment (6-mer frequency, TF over GST control) with FEV; 1.24 fold enrichment (6-mer frequency, TF over GST control) with ETV5; 1.09 fold enrichment (6-mer frequency, TF over GST control) with HSF1; 1.24 fold enrichment (6-mer frequency, TF over GST control) with SPIC; 1.34 fold enrichment (6-mer frequency, TF over GST control) with ELF4; 1.27 fold enrichment (6-mer frequency, TF over GST control) with ELK4. Besides, the binding signal was 1.36 fold enrichment (6-mer frequency, TF over GST control) in the assay with ETV2; 1.33 fold enrichment (6-mer frequency, TF over GST control) with ELF3; 1.05 fold enrichment (6-mer frequency, TF over GST control) with CRX; 1.26 fold enrichment (6-mer frequency, TF over GST control) with ETV1; 1.34 fold enrichment (6-mer frequency, TF over GST control) in the assay with ERF; 1.37 fold enrichment (6-mer frequency, TF over GST control) with ETV3L. Besides, the binding signal with ETS2 was 1.38 fold enrichment (6-mer frequency, TF over GST control); with SPDEF, 1.31 fold enrichment (6-mer frequency, TF over GST control); in the assay with ETV7, 1.34 fold enrichment (6-mer frequency, TF over GST control); in the assay with ELF5 it was 1.3 fold enrichment (6-mer frequency, TF over GST control); with ETV3 it was 1.33 fold enrichment (6-mer frequency, TF over GST control); in the assay with ETV6, 1.32 fold enrichment (6-mer frequency, TF over GST control).
